Compound activity (PubChem)
IMPase cell inh: IMPase inhibition in cells | CHO-M1 cells, IP1 accumulation, HTRF TR-FRET ratio | inhibition (IP1 accumulation), % at 46.1 µM | AID 901 | 120,000 tested, under 10 active | P97697; active = well fitted curve in the direction sought with a large enough effect in the signal ratio, not every such curve was filed as active; inconclusive = small, poorly fitted or top-dose-only effect, or a change in a side signal; inactive = no such curve, though single readings can be large or run the other way; the % refers to the signal ratio;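 note: cells stimulated with carbachol in lithium chloride buffer; higher means more IMPase inhibition seen as more IP1 and lower FRET ratio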
Target sequence (P97697 whole entry, looked up): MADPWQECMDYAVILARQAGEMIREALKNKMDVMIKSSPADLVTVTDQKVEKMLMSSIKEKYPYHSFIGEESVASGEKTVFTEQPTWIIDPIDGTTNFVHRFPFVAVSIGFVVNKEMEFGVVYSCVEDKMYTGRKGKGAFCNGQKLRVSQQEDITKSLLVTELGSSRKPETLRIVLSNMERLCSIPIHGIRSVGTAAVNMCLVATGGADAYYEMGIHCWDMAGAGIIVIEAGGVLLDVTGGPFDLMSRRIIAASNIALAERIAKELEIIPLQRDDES
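Carbachol-driven Gq signalling in CHO-M1 cells (2000/well) generates IP1. Compounds that block IMPase raise IP1 and so reduce the FRET signal from Eu-anti-IP1 and d2-IP1 after a 10 min room-temperature lysis.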
HPGD inh: inhibitors of human 15-hydroxyprostaglandin dehydrogenase (HPGD). Potency, µM, most hits filed as inhibitors. P15428. hit rate 4.3% among 150,000. AID 894. purified HPGD, NADH fluorescence kinetic, PGE2 substrate
Target sequence (P15428 whole entry, looked up): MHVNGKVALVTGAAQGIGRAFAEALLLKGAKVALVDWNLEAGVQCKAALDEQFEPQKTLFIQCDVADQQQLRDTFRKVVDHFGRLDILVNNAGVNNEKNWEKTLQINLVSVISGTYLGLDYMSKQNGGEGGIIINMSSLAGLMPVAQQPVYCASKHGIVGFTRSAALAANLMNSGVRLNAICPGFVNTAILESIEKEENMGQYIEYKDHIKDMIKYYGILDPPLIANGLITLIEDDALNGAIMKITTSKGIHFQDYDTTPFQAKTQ
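20 nM HPGD preincubated 15 min at room temperature with compound in 50 mM Tris-HCl pH 8, 0.01% Tween 20. Started with 1 mM NAD+ and 30 uM prostaglandin E2; NADH fluorescence (360/450 nm) read 5 times over 30-s intervals, last minus first.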
ALDH1A1 block: blocks purified human ALDH1A1 activity; P00352; Purified ALDH1A1, NADH fluorescence, propionaldehyde substrate; Potency, µM (doses to about 75.3 µM), most hits filed as inhibitors; hit rate 7.3% among 220,000; AID 1030
Large screens that a line does not name were inactive. Rows were chosen to be rich in hits. Some 9% of all compounds tested hit in one or more screens of this group. Unless noted, calls come from the whole dose curve; as a rule, active = well fitted inhibition curve with a large enough effect (not every such curve was filed as active); inconclusive = small, poorly fitted or top-dose-only effect, or another doubt; inactive = no such curve, though single readings can be large or run the other way.

Cc1c(C(=O)c2ccc(N(C)C)cc2)c2ccccn2c1CCC#N	ALDH1A1 block 16µM (no result: IMPase cell inh, HPGD inh)
CCOc1ccc(OCC)c(S(=O)(=O)NNC(=O)c2c(C)nc3ccccn23)c1	ALDH1A1 block inconclusive (no result: IMPase cell inh)
CCc1onc(C)c1C(=O)O	none (no result: IMPase cell inh, HPGD inh)
O=C(COC(=O)c1ccccc1OCc1ccc(Cl)cc1)NC1CC1	none
Cc1cc(C(=O)NC2Cc3ccccc3C2)c(C)o1	none (no result: IMPase cell inh, HPGD inh)
C=C(Nc1ccc(OCC)cc1)Nc1ccc(OCC)cc1	none (no result: IMPase cell inh)
CN1C(=O)CC(N2CCC(C(N)=O)CC2)C1=O (stereo not given)	none
O=C(CSc1nnc(-c2ccc(Cl)cc2)n1Cc1ccco1)Nc1ccc2c(c1)OCCO2	HPGD inh 25µM, ALDH1A1 block 5µM
Cc1ccc(-n2c(=O)c3sccc3n(Cc3cc(=O)n4cc(Cl)ccc4n3)c2=O)cc1F	HPGD inh inconclusive
Cn1nnnc1SCC1=C(C(=O)O)N2C(=O)C(NC(=O)C(OC=O)c3ccccc3)C2SC1 (stereo not given)	none (no result: IMPase cell inh)
O=C(O)C(Cc1ccccc1-c1ccccc1)C(=O)O	none (no result: IMPase cell inh)
COc1cc(C2CC(=O)n3c(nc4ccccc43)S2)cc(OC)c1OC (stereo not given)	ALDH1A1 block inconclusive
CCc1nnc(NS(=O)(=O)c2ccc(NC(=S)NC(=O)c3ccc(OC)c(OC)c3)cc2)s1	HPGD inh inconclusive, ALDH1A1 block 7.94µM (no result: IMPase cell inh)
O=C(CSCSCC(=O)NCC1CCCO1)NCC1CCCO1 (stereo not given)	none
CS/C(=C\[N+](=O)[O-])Nc1ccc(F)cc1	ALDH1A1 block 15.8µM
CO[C@H]1OC[C@@]2(C)[C@@H]3C4=C(CN2C(=O)OC(C)(C)C)[C@H](C)[C@H](CO)[C@H](CO)[C@H]4CC[C@H]13	none (no result: IMPase cell inh)
CCOC(=O)CSc1nnc(-c2cccs2)n1-c1ccccc1	HPGD inh 28µM, ALDH1A1 block inconclusive
Cc1nnc(N(C)C(=O)c2ccncc2)s1	none (no result: IMPase cell inh, HPGD inh)
Cc1cc(-c2nn(-c3ccccc3F)cc2CN2CCN(c3ccccn3)CC2)c(C)s1	none (no result: IMPase cell inh, HPGD inh)
c1ccc(OCCCc2nc(-c3ccccn3)no2)cc1	ALDH1A1 block inconclusive
CCOC(=O)COc1c(/C=N\OC)cc(Cl)cc1OC	none (no result: IMPase cell inh, HPGD inh)
O=C(CCNc1cc(Cl)cc(Cl)c1)c1ccco1	ALDH1A1 block 7.9µM
CC(C)(C)NC(=S)NCc1ccco1	ALDH1A1 block inconclusive (no result: IMPase cell inh)
Cc1nn(-c2ccccc2)c2sc(C(=O)Nc3cccc(Cl)c3)cc12	none (no result: HPGD inh, ALDH1A1 block)
Nc1nc(SCC(=O)Nc2ccccc2)[nH]c(=O)c1-c1ccccc1	none
S=c1[nH]nc(-c2ccncc2)n1/N=C/c1cccc2ccccc12	HPGD inh 0.32µM
CCc1nc(SCc2cccnc2)c2c(=O)n(C)c(=O)n(C)c2n1	IMPase cell inh inconclusive
CCOC(=O)/C(C#N)=C\c1cccnc1	none (no result: IMPase cell inh, HPGD inh)
CCc1ccccc1NC(=O)Nc1cc(F)ccc1F	none (no result: IMPase cell inh, HPGD inh)
CC(NC(=O)COc1cccc(Br)c1)C(=O)O (stereo not given)	none (no result: HPGD inh)
CCOc1ccccc1C(=O)NC1(C(F)(F)F)C(=O)Nc2c1c(=O)[nH]c(=O)n2-c1ccccc1 (stereo not given)	none (no result: HPGD inh, ALDH1A1 block)
CCOC(=O)c1sc(NC(=O)c2ccc(C)o2)nc1C	HPGD inh 20µM
CCCn1c(/N=C/c2c[nH]c3ccccc23)nc2ccccc21	ALDH1A1 block inconclusive
COc1ccc(C(=O)CSc2nnc(-c3ccco3)c(-c3ccco3)n2)cc1	ALDH1A1 block 4µM (no result: IMPase cell inh, HPGD inh)
N#C/C(=C(/O)c1ccco1)c1nc2ccccc2s1	none
COc1ccc(NC2=Nc3cccc4cccc2c34)cc1	none (no result: IMPase cell inh)
CC(C)(C)n1cnc2cc(NS(=O)(=O)c3ccccc3)ccc21	HPGD inh inconclusive
O=[N+]([O-])c1cc(/C=N\Nc2nc(-c3ccccc3)cs2)ccc1O	ALDH1A1 block 11µM (no result: IMPase cell inh, HPGD inh)
O=C(N/N=C/c1c(Cl)cccc1Cl)c1n[nH]c2c1CCCC2	HPGD inh 4µM (no result: IMPase cell inh)
CN1C2CCC1/C(=C/c1cccn1C)C(=O)/C2=C\c1cccn1C	HPGD inh 28µM (no result: IMPase cell inh)
Nc1nc(SCC(=O)N2CCc3ccccc3C2)[nH]c(=O)c1-c1ccccc1	ALDH1A1 block 22.4µM
CCOc1ccc(OCc2cccc(C(=O)N3CCCC3)c2)cc1	none
COC(=O)N1c2ccccc2C23[C@@H]4CN5CCC[C@]6(CCC12C(O)(C6)C4=O)[C@H]53	none (no result: IMPase cell inh)
Cc1ccc(Nc2cc(C)c(C#N)c3nc4ccccc4n23)cc1Cl	none (no result: HPGD inh, ALDH1A1 block)
COC(=O)c1c(NC(=O)CN2CCC3(O)CCCCC3C2c2ccc(F)cc2)sc(C)c1C (stereo not given)	ALDH1A1 block 25µM (no result: IMPase cell inh)
Cn1c(SCC(=O)N2CCN(c3ccccc3)CC2)nnc1-c1c[nH]c2ccccc12	none
CCC/C=C(\CCC)C(NC(=O)c1ccc(C(F)(F)F)cc1)c1ccc(C(F)(F)F)cc1 (stereo not given)	none (no result: IMPase cell inh)
CCOc1cc(C2/C(=C(\O)c3cc(C)ccc3C)C(=O)C(=O)N2CCN(C)C)ccc1O (stereo not given)	none
CCCCC(=O)Nc1cccc(NC(=O)c2cccc([N+](=O)[O-])c2)c1	none (no result: IMPase cell inh, HPGD inh)
O=C(CCl)NC1CCCc2ccccc21 (stereo not given)	ALDH1A1 block 3.2µM (no result: IMPase cell inh, HPGD inh)
CCOC(=O)c1[nH]cnc1N=Nc1c(O)ccc2ccccc12	none (no result: IMPase cell inh)
CCOC(=O)c1cnn(-c2c(Cc3ccccc3)c(C)nc3c(-c4ccccc4)c(C)nn23)c1N	ALDH1A1 block 0.1µM
CCOCCCNC(=O)C1CCN(C(=O)Nc2ccc(Cl)cc2)CC1	none
CCCCCn1c(=O)[nH]c2cc(C(=O)N3CCN(CC)CC3)ccc2c1=O	ALDH1A1 block inconclusive
Cc1ccc(S(=O)(=O)CCC(=O)OCc2ccc(S(=O)(=O)C(C)C)cc2)cc1	ALDH1A1 block 2.51µM (no result: IMPase cell inh, HPGD inh)
O=C(/C=C/c1ccccc1Cl)NCc1ccccc1	none
CC(=O)n1c2c(c3ccccc31)OC(N)=C(C#N)C2c1ccc(C(C)C)cc1 (stereo not given)	ALDH1A1 block inconclusive
CC(=O)OCC1OC(C#Cc2ccc(C(C)(C)C)cc2)C=CC1OC(C)=O (stereo not given)	none (no result: IMPase cell inh, HPGD inh)
O=C(COC(=O)c1ccc2c(c1)S(=O)(=O)N=C1CCCCCN12)NCc1cccs1	ALDH1A1 block 14µM (no result: IMPase cell inh, HPGD inh)
COc1ccc(Cn2nnnc2C(c2cccs2)N2CCSCC2)cc1 (stereo not given)	none
Cc1cc(=O)n(-c2ccc(O)cc2)[nH]1	ALDH1A1 block 0.79µM
Cc1ccc2c(c1)C(=O)C(=O)N2CC(=O)OC(C)C	ALDH1A1 block 0.0794µM
